# From PubChem BioAssay (Tox21)
# Where “and” joins values, the source holds several entries; their conditions need not be identical. Equal values may be shown once. Inconclusive results are not listed. Where a call stands in place of a potency, no number is given. Where a structure was tested more than once in an assay, its records may differ in their call. Calls of active or inactive are those of the source. Unless noted, the call rests on the fitted dose curve.
# Columns and labels:
# [1] = Nuclear factor erythroid 2-related factor 2/antioxidant responsive element (Nrf2/ARE) small molecule agonists: qHTS cell viability counter screen in human keratinocytes (AID 1919968; active means well fitted curve in the direction sought with a large enough effect in the repeat runs; an effect the other way counts as inactive or inconclusive; further: nearly all actives have a fitted effect of over 55% in size; further: potency means the concentration at half of the fitted maximal effect)
# How it was run: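 Viability counter-screen: KeratinoSens reporter cells, DMSO-delivered compounds, 23 h at 37 C, CellTiter-Fluor fluorescence.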
# [2] = Nuclear factor erythroid 2-related factor 2/antioxidant responsive element (Nrf2/ARE) small molecule agonists: luciferase reporter gene qHTS assay in human keratinocytes (AID 1919969); further: nearly all actives have a fitted effect of over 35% in size; further: potency means the concentration at half of the fitted maximal effect
# [3] = target: Gonadotropin-releasing hormone receptor (Homo sapiens) (UniProt P30968); assay: Human gonadotropin-releasing hormone receptor (GnRHR) small molecule agonists, calcium flux assay in GnRHR-HEK293 cells (AID 1920063); further: nearly all actives have a fitted effect of over 35% in size
# Sequence of Gonadotropin-releasing hormone receptor (Homo sapiens) (P30968 whole entry, looked up): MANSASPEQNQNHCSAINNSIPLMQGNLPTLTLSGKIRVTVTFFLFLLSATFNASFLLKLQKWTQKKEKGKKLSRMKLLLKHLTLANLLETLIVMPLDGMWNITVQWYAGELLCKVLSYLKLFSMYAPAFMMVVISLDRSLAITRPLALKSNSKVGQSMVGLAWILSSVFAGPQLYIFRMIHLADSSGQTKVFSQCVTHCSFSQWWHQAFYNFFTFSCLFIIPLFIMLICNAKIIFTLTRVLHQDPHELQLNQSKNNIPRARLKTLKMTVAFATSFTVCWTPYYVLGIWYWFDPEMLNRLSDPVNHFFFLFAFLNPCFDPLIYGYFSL
# How it was run: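 Tox21-format agonist screen using human GnRHR-expressing HEK293 cells and a fluorescent calcium dye; kinetic 3-min fluorescence reading after compound addition, 15-point concentration series run in triplicate.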
# [4] = target: KiSS-1 receptor (Homo sapiens) (UniProt Q969F8); assay: Human kisspeptin (KISS1R) small molecule agonists, calcium flux assay in KISS1R-HEK293 cells (AID 1920064; active means well fitted curve in the direction sought with a large enough effect in the repeat runs; an effect the other way counts as inactive or inconclusive)
# Sequence of KiSS-1 receptor (Homo sapiens) (Q969F8 whole entry, looked up): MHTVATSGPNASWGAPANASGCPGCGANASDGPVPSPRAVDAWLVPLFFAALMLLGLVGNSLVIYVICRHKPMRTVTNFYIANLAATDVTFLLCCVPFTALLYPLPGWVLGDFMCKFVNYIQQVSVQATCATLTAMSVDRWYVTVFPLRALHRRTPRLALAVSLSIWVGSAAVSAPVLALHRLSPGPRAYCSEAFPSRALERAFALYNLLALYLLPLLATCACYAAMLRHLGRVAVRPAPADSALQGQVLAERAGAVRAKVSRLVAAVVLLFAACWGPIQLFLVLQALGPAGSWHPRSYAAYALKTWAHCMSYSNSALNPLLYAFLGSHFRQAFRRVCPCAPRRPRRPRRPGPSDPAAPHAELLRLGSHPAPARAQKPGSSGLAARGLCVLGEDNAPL
# How it was run: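 Intracellular calcium mobilization in KISS1R-HEK293 cells was recorded by fluorescence (Ex/Em 480/540) for 3 min following compound addition to cells pre-loaded 1 h with calcium dye.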
# [5] = G protein-coupled receptor (GPCR) small molecule agonists, calcium flux assay: HEK293 wild type cell line counter screen (AID 1920065)
# How it was run: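 In this agonist-mode screen, ATP is the positive control and DMSO the vehicle. Cells grow 18 h before a 1 h dye incubation at 37 C; signal is taken at Ex/Em 480/540 over 3 min.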
# [6] = p53 small molecule agonists, cell-based qHTS assay with human liver microsomes: qHTS cell viability counter screen (AID 1963579); further: nearly all actives have a fitted effect of over 45% in size; further: potency means the concentration at half of the fitted maximal effect
# How it was run: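 p53RE-bla cells (4,000/well) were pre-incubated 5 h at 37 C, then given compounds in DMSO plus human liver microsomes (0.5 mg/mL final) and NADPH (0.5 mg/mL final) for 16 h at 37 C. Viability was read by CellTiter-Glo luminescence.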
# [7] = p53 small molecule agonists, cell-based qHTS assay with rat liver microsomes: qHTS cell viability counter screen (AID 1963580); further: nearly all actives have a fitted effect of over 45% in size
# How it was run: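 p53RE-bla HCT-116 cells (4,000/well) rested 5 h at 37 C, then given Tox21 compounds in DMSO with rat liver microsomes (0.5 mg/mL final) plus NADPH (0.5 mg/mL final) for 16 h at 37 C. Viability read by CellTiter-Glo luminescence after 30 min at room temperature.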
# [8] = p53 small molecule agonists, cell-based qHTS assay: qHTS cell viability counter screen (AID 1963581); further: nearly all actives have a fitted effect of over 45% in size; further: potency means the concentration at half of the fitted maximal effect
# How it was run: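 Compounds are pinned onto HCT-116 p53RE-bla cells and left 16 h at 37 C. Following the reporter FRET read, ATP is quantified by CellTiter-Glo luminescence after 30 min at room temperature.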
# [9] = p53 small molecule agonists, cell-based qHTS assay (AID 1963582; active means well fitted activation curve with a large enough effect in the signal ratio in the repeat runs, not every such curve was filed as active; the % refers to the signal ratio; further: potency means the concentration at half of the fitted maximal effect)
# How it was run: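 Agonist activity was scored from beta-lactamase FRET fluorescence in p53RE-bla cells treated 16 h at 37 C with compounds in DMSO, substrate incubation being 2 h at room temperature.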
# [10] = target: Beta-2 adrenergic receptor (Homo sapiens) (UniProt P07550); assay: Adrenergic beta2 receptor (ADRB2) small molecule antagonists, cell-based qHTS assay (AID 1963592); further: nearly all actives have a fitted effect of over 50% in size; further: potency means the concentration at half of the fitted maximal effect
# Sequence of Beta-2 adrenergic receptor (Homo sapiens) (P07550 whole entry, looked up): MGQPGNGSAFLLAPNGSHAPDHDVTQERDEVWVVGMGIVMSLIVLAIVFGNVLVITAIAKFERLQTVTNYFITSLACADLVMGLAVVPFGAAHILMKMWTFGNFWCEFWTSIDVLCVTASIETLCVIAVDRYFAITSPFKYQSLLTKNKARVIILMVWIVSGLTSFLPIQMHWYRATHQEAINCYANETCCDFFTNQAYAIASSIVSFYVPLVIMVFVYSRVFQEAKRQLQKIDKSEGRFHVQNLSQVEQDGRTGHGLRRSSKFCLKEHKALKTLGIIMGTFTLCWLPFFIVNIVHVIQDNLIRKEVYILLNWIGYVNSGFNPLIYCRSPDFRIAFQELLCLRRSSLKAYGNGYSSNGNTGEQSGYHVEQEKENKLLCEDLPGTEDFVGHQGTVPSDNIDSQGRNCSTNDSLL
# How it was run: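 Cells (CHO, stable ADRB2 overexpression) incubated 18-20hr at 37C; compounds added from DMSO; agonist mix (1nM isoproterenol, 100uM IBMX, 25uM Ro-20-1724) added; 0.5hr RT; d2-cAMP and anti-cAMP-cryptate added; 1hr RT; 665/615 nm read.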
# [11] = target: D(2) dopamine receptor (Homo sapiens) (UniProt P14416); assay: Dopamine D2 receptor (DRD2) small molecule agonists, cell-based qHTS assay (AID 1963594); further: nearly all actives have a fitted effect of over 35% in size
# Sequence of D(2) dopamine receptor (Homo sapiens) (P14416 whole entry, looked up): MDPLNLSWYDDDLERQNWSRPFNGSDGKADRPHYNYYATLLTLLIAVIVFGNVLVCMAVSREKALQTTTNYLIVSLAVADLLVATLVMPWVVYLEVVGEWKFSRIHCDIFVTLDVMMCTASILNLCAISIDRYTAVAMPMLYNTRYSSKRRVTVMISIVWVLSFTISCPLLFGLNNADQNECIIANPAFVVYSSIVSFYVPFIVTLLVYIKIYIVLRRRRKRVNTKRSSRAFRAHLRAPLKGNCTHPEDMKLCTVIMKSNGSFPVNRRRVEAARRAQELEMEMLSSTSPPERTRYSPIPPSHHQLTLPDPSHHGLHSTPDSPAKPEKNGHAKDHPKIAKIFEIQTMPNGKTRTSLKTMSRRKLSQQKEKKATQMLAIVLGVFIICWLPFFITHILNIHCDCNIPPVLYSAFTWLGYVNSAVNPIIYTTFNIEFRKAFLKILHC
# How it was run: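 HEK293 cells stably expressing DRD2 were cultured 24 h at 37 C, then given Ro20-1724 (0.1 mM final) and compounds for 10 min at room temperature. NKH477 (200nM) was then added for 30 min. cAMP was read by HTRF.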
# [12] = p53 small molecule agonists, cell-based qHTS assay with human liver microsomes (AID 1963577)
# How it was run: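 p53RE-bla reporter cells were pre-incubated 5 h at 37 C, then treated with compounds plus human liver microsomes (0.5 mg/mL final) and NADPH (0.5 mg/mL final) for 16 h at 37 C. Beta-lactamase activity was read by LiveBLAzer fluorescence after 2 h at room temperature.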
# [13] = target: 5-hydroxytryptamine receptor 2A (Homo sapiens) (UniProt P28223); assay: 5-hydroxytryptamine receptor 2A (HTR2A) small molecule antagonists, cell-based qHTS assay (AID 1963586); further: nearly all actives have a fitted effect of over 45% in size; further: potency means the concentration at half of the fitted maximal effect
# Sequence of 5-hydroxytryptamine receptor 2A (Homo sapiens) (P28223 whole entry, looked up): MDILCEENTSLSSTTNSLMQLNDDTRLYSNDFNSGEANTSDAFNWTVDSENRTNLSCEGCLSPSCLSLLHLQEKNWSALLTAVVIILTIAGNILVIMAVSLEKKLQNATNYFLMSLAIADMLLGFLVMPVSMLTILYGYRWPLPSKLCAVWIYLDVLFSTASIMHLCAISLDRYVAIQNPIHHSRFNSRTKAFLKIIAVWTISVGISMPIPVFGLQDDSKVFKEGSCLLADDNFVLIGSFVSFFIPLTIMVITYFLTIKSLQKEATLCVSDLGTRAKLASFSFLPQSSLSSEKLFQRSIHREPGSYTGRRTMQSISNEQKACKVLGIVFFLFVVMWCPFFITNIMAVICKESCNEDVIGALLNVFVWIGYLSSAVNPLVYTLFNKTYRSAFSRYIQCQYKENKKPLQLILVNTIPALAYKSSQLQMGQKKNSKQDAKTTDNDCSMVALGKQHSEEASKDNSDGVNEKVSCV
# How it was run: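 Antagonist-mode intracellular calcium assay: DOI (4 nM) added after 5 min compound pre-incubation at room temperature to dye-loaded HTR2A-CHO cells. Fluorescence followed for 3 min, sampled every second.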
# [14] = target: 5-hydroxytryptamine receptor 2A (Homo sapiens) (UniProt P28223); assay: 5-hydroxytryptamine receptor 2A (HTR2A) small molecule agonists, cell-based qHTS assay (AID 1963587); further: nearly all actives have a fitted effect of over 30% in size
# How it was run: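 HTR2A-CHO cells, plated 18 h at 37 C/5% CO2, dye-loaded 1 h at 37 C; compounds in DMSO added by pin tool (agonist mode). Intracellular calcium flux read as kinetic fluorescence on FDSS over 2 min at 1 s intervals.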
# [15] = target: Muscarinic acetylcholine receptor M1 (Homo sapiens) (UniProt P11229); assay: Cholinergic receptor muscarinic 1 (CHRM1) small molecule antagonists, cell-based qHTS assay (AID 1963588); further: nearly all actives have a fitted effect of over 40% in size
# Sequence of Muscarinic acetylcholine receptor M1 (Homo sapiens) (P11229 whole entry, looked up): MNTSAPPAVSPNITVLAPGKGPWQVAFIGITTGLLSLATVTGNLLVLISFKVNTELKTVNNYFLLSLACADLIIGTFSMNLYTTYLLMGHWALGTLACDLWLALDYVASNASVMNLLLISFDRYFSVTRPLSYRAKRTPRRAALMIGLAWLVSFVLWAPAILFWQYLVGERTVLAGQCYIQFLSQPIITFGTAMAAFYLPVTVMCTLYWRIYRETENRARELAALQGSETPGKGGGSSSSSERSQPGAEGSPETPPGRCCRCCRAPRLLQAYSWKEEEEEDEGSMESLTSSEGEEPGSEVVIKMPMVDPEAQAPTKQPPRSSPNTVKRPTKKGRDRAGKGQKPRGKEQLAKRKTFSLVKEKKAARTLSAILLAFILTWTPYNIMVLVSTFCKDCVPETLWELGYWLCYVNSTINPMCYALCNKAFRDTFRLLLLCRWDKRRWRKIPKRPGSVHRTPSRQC
# How it was run: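 CHRM1-CHO calcium-flux assay, antagonist mode. Cells were seeded 18 h, dye-loaded 1 h at 37 C and given compound for 5 min at RT, then acetylcholine was added at 50nM. FDSS fluorescence was read 3 min; 15 concentrations, three runs.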
# [16] = target: Muscarinic acetylcholine receptor M1 (Homo sapiens) (UniProt P11229); assay: Cholinergic receptor muscarinic 1 (CHRM1) small molecule agonists, cell-based qHTS assay (AID 1963589); further: nearly all actives have a fitted effect of over 35% in size; further: potency means the concentration at half of the fitted maximal effect
# How it was run: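 Stable CHRM1-CHO cells (human receptor) were incubated 18 h, dye-loaded for 1 h at 37 C and exposed to test compounds for agonist activity, with calcium-dependent fluorescence followed kinetically.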
# [17] = cAMP Responsive Elements (CRE) small molecule agonists, cell-based qHTS assay (AID 1963590)
# How it was run: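 FRET-based beta-lactamase readout (LiveBLAzer B/G, 2 h RT) quantified CRE activation in HEK 293T CRE-bla cells after 3 h treatment with DMSO-dissolved compounds.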
# [18] = cAMP Responsive Elements (CRE) small molecule antagonists, cell-based qHTS assay (AID 1963591; active means well fitted inhibition curve with a large enough effect in the signal ratio in the repeat runs, not every such curve was filed as active; the % refers to the signal ratio)
# How it was run: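 qHTS in CRE-bla HEK 293T cells: compound in DMSO, then 0.25 uM NKH477 (final), 3 h at 37 °C/5% CO2; beta-lactamase FRET read-out after 2 h substrate incubation.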
# [19] = target: D(2) dopamine receptor (Homo sapiens) (UniProt P14416); assay: Dopamine D2 receptor (DRD2) small molecule antagonists, cell-based qHTS assay (AID 1963595; active means well fitted inhibition curve with a large enough effect in the signal ratio in the repeat runs, with a control signal flat; the % refers to the signal ratio)
# How it was run: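 Cells were plated and grown for 24 h at 37 °C. Ro20-1724 (0.1 mM final) went in first, then compound for 10 min. NKH477 (200 nM) with quinpirole (12 nM) followed for 30 min at RT, then HTRF detection reagents for 1 h.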
# [20] = target: Beta-2 adrenergic receptor (Homo sapiens) (UniProt P07550); assay: Adrenergic beta2 receptor (ADRB2) small molecule agonists, cell-based qHTS assay (AID 1963593);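 further: CHO cells stably overexpressing human ADRB2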
# How it was run: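 CHO cells stably over-expressing ADRB2 were plated overnight at 37C, then dosed with compounds plus a stimulation mix containing 100uM IBMX and 25uM Ro-20-1724 for 0.5hr at room temperature. cAMP was measured by HTRF competition, 1hr.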
Structure (SMILES),Potency [1],Potency [2],Potency [3],Potency [4],Potency [5],Potency [6],Potency [7],Potency [8],Potency [9],Potency [10],Potency [11],Potency [12],Potency [13],Potency [14],Potency [15],Potency [16],Potency [17],Potency [18],Potency [19],Potency [20]
COC(=O)[C@H]1[C@H]2C[C@@H]3c4[nH]c5cc(OC)ccc5c4CCN3C[C@H]2C[C@@H](OC(=O)c2cc(OC)c(OC)c(OC)c2)[C@@H]1OC,48.5 µM (active) and inactive,inactive,inactive,inactive,inactive,inactive,inactive,inactive,inactive,54.4 µM (active) and 19.9 µM (active) and inactive,inactive,,,,,,,,,
CC(=O)c1ccccc1,inactive,inactive,inactive,inactive,inactive,,inactive,inactive,,inactive,inactive,inactive,inactive,inactive,inactive,inactive,inactive,inactive,inactive,
CCCCCCOC(C)=O,inactive,inactive,inactive,inactive,inactive,inactive,inactive,,inactive,,inactive,,inactive,inactive,inactive,inactive,inactive,inactive,inactive,
C=CCCCCCCCCCC,inactive,inactive,inactive,inactive,inactive,inactive,inactive,inactive,inactive,inactive,inactive,,inactive,inactive,inactive,inactive,,,inactive,
Nc1cc(Cl)c(-c2cc(Cl)c(N)cc2Cl)cc1Cl,27.3 µM (active) and 48.6 µM (active),3.06 µM (active) and inactive,inactive,inactive,inactive,51.3 µM (active),,32.4 µM (active),,inactive,inactive,,5.29 µM (active),inactive,inactive,inactive,,,inactive,
CCCCOCCOCCSC#N,inactive,inactive,inactive,inactive,inactive,inactive,inactive,,,inactive,inactive,,inactive,inactive,inactive,inactive,inactive,inactive,inactive,
c1ccncc1,inactive,inactive,inactive,inactive,inactive,inactive,inactive,inactive,inactive,inactive,inactive,,inactive,inactive,inactive,inactive,inactive,inactive,inactive,inactive
C=C(CC(=O)O)C(=O)O,inactive,inactive,inactive,inactive,inactive,inactive,inactive,inactive,inactive,inactive,inactive,,inactive,inactive,inactive,inactive,inactive,inactive,inactive,inactive
CCCCCC(=O)O,inactive,inactive,inactive,inactive,inactive,inactive,,inactive,inactive,inactive,inactive,,inactive,inactive,,inactive,inactive,inactive,inactive,inactive
CN(C)C(=O)Nc1ccc(Cl)c(Cl)c1,inactive,inactive,inactive,inactive,inactive,inactive,inactive,inactive,,inactive,inactive,,inactive,inactive,inactive,inactive,inactive,inactive,inactive,inactive
CCCC(C)=O,inactive,inactive,inactive,inactive,inactive,,,inactive,inactive,inactive,inactive,inactive,inactive,inactive,inactive,inactive,inactive,inactive,inactive,inactive
CC(O)CN(CCN(CC(C)O)CC(C)O)CC(C)O (stereo unspecified),inactive,inactive,inactive,inactive,inactive,inactive,inactive,inactive,inactive,inactive,inactive,,inactive,inactive,inactive,inactive,inactive,inactive,inactive,inactive
c1ccc2c(c1)c1cccc3ccc4cccc2c4c31,inactive,inactive,inactive,inactive,inactive,inactive,inactive,inactive,45.4 µM (active) and inactive,inactive,inactive,,,,,,inactive,inactive,inactive,
COC(=O)CC(=O)OC,inactive,inactive,inactive,inactive,inactive,inactive,inactive,inactive,inactive,,inactive,,inactive,inactive,inactive,20.3 µM (active) and inactive,inactive,inactive,,inactive
